# Measured values: PubChem BioAssay AID651610 (Broad Institute, 2012)
# Hit rate of the full screen: of about 360,000 compounds, about 3,900 (1.1%) were called active.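 The calls were made as follows: active = mean replicate inhibition score of at least 50 and every replicate individually at or above 50; inconclusive = only one of the two criteria met; inactive = mean below 50 and not all replicates reaching 50.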 Many of the other results were omitted from the sample, so actives are more common in it than they were.
# Assay: blockers of JRFL envelope-mediated fusion – HeLa-JRFL effector, CEM21 target cells, luciferase, primary screen (AID 651610);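 also: 0% = plate neutral controls and 100% = maraviroc near 300 nM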
# Conditions: HeLa-JRFL Env/CEM21 cell fusion, active compounds read high; at 16.7 µM unless noted
row,Compound,inhibition
1,O=C(C[C@H]1CC[C@H](NS(=O)(=O)c2ccccc2)[C@H](CO)O1)NCc1ccncn1,2.23% (inactive)
2,Cc1ccc(-c2csc(NC(=O)C3=COCCO3)n2)cc1C,55.4% [at 12.3 µM] (active)
3,CC(=O)c1ccc(S(=O)(=O)N2CCN(C(=O)/C=C/c3ccc4ccccc4n3)CC2)cc1,21.1% [at 12.3 µM] (inactive)
4,CCN1C[C@@H]2[C@@H]3C(=O)N(Cc4ccccc4)C(=O)[C@@H]3[C@](C)(C1=O)N2C(=O)c1ccc(C(C)(C)C)cc1,-9.05% [at 12.3 µM] (inactive)
5,COc1ccc(C(N)c2csc(NC(=O)Nc3cccc(C(F)(F)F)c3)n2)cc1 (centres undefined),18.1% [at 12.3 µM] (inactive)
6,Cc1cccc(-n2c(SCC(N)=O)nc3c(c2=O)C2(CCCCC2)Cc2ccccc2-3)c1,87% [at 12.3 µM] (active)
7,COc1ccc(Nc2nc(NCc3ccco3)nc(N/N=C/c3ccccc3Cl)n2)cc1,-11.9% [at 12.3 µM] (inactive)
8,Cc1cccc([C@@H]2[C@@H]3C(=O)N(Cc4ccccc4)C(=O)[C@@H]3[C@]3(Cc4ccc(Cl)cc4)C(=O)N(c4cccc(Cl)c4)C(=O)N23)c1,-14.5% [at 12.3 µM] (inactive)
9,CC(C)CC#Cc1cnc2c(c1)C(=O)N([C@@H](C)CO)C[C@H](C)[C@@H](CN(C)C(=O)c1cccc(F)c1)O2,-7.05% (inactive)
10,CN(C(=O)CCN1C(=O)/C(=C/c2ccccc2F)SC1=S)C1CCS(=O)(=O)C1 (centres undefined),-6.28% [at 12.3 µM] (inactive)
11,CN(Cc1ccc(F)cc1)C(=O)CN1C(=O)c2ccccc2S1(=O)=O,-26% [at 12.3 µM] (inactive)
12,CO[C@@H]1CN(C)C(=O)c2cc(NC(C)=O)ccc2OC[C@H](C)N(C(=O)CC2CC2)C[C@@H]1C,-18.3% (inactive)
13,O=C1[C@H]2[C@@H](c3ccc(F)cc3)N3C(=O)N(c4ccc(C(F)(F)F)cc4)C(=O)[C@@]3(Cc3ccccc3)[C@H]2C(=O)N1C1CCCCC1,79% [at 12.3 µM] (active)
14,C[C@@H]1CCCCO[C@@H](CN(C)S(=O)(=O)c2cn(C)cn2)[C@@H](C)CN([C@H](C)CO)C(=O)c2cc(NC(=O)c3ccncc3)ccc2O1,26.2% (inactive)
15,CNC[C@@H]1Oc2c(NC(=O)C3CCOCC3)cccc2C(=O)N([C@@H](C)CO)C[C@H]1C,-14.2% (inactive)
16,C[C@@H]1CN([C@H](C)CO)C(=O)c2cc(NC(=O)c3ccncc3)ccc2O[C@H]1CN(C)Cc1ccc(Oc2ccccc2)cc1,-5.1% (inactive)
17,C[C@@H]1CN([C@H](C)CO)S(=O)(=O)c2ccc(Br)cc2O[C@@H]1CN(C)Cc1cncnc1,-25.8% (inactive)
18,COc1ccc(S(=O)(=O)N(C)C[C@H]2Oc3ccc(NC(=O)Nc4ccccc4)cc3CC(=O)N([C@H](C)CO)C[C@@H]2C)cc1,-2.93% (inactive)
19,CO[C@H]1CN(C)C(=O)c2ccc(NC(C)=O)cc2OC[C@@H](C)N(C(=O)c2ccccn2)C[C@@H]1C,4.28% (inactive)
